Screening results from PubChem.
Most compounds without a hit are left out; they make up all but 6.5% or so of the library.
Giardia kill: Giardia lamblia killing | Giardia lamblia trophozoite viability | hit rate 0.15% among 340,000 | activity change, % at 7.66 µM, hits read low | AID 540267; in the data active = activity change below about -80%; inconclusive = between about -30% and that limit;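 also: parasites exposed to compound for two days anaerobically before the ATP read; % is scaled to controls: 0 for no effect and ±100 for the full control effect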
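Luminescence from cellular ATP indicates surviving trophozoites (100 cells/well) following 48 hrs anaerobic compound treatment at 37 deg C; signal develops 15-30 min at room temperature.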
TGFb inhibitor: inhibitors of TGF-b signaling | Potency, µM (doses to about 46.1 µM), inactives show top-dose activity, negative = inhibition, hits mostly inhibitors | HepG2 CAGA-GFP TGF-b/SMAD3 reporter, GFP fluorescence, 18 h; TGF-beta stimulated, 500 pg/mL final | hit rate 1.2% among 410,000; also: potency is read from the fitted curve at half-maximal effect; % is scaled to controls: 0 for no effect and ±100 for the full control effect; nearly all actives have a fitted effect of over 65% in size
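Smad-responsive CAGA-GFP expression was quantified in HEPG2 cells exposed to compounds and 500 pg/mL final TGF-beta for 18 h at 37 degrees C; unstimulated wells defined full inhibition.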
IL-1B inflam inh: inhibitors of inflammasome signaling (IL-1 beta secretion). THP-1 LPS/ATP IL-1B secretion, AlphaLISA, 16 h; active compounds read low. activity change, % at 57.5 µM. hit rate 4.7% among 360,000; in the data active = activity change below about -50%; inconclusive = mostly about -30% to -49%; also: % is scaled to controls: 0 for no effect and ±100 for the full control effect
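THP-1 cells pretreated 1 hr with compounds (up to 57.5 uM final), then stimulated with LPS (250 ng/mL final) plus ATP (1.25 mM final); secreted IL-1B measured by AlphaLISA after 16 hr, decreased signal indicating inhibition.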
HT1080 IDH1KD tx: kills HT-1080 cells with IDH1 knockdown | HT-1080 IDH1 knockdown viability, ATP luminescence, 48 h | hit rate 2% among 360,000 | Potency, µM (doses to about 46.1 µM), for the others: top-dose activity, negative = toxicity, usual class: cytotoxic;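 also: potency is read from the fitted curve at half-maximal effect; 0% = DMSO wells and -100% = cell-free medium wells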
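After a 2 h attachment period, IDH1KD HT-1080 cells took pin-transferred compound for 48 h at 37 °C; ATP-based luminescence after 10 min room-temperature reagent incubation reported viability.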
HT1080NT lethal: kills 2HG-producing HT-1080-NT fibrosarcoma cells | HT-1080-NT fibrosarcoma viability, CellTiter-Glo ATP luminescence, 48 h | Potency, µM (titrated, usually from 46.1 µM), for the others: top-dose activity, negative = less viability, most hits filed as cytotoxic | hit rate 1.6% among 360,000;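 also: NT is the 2HG producing partner of a matched IDH1 knockdown line; potency is read from the fitted curve at half-maximal effect; 0% = DMSO-treated cells and -100% = media-only wells without cells; nearly all actives have a fitted effect of over 55% in size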
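Read-out is CellTiter-Glo luminescence after 10 minutes at room temperature, following 48 hours' compound treatment of HT-1080-NT cells (750 cells/well, RPMI, 5% FBS, 37 degrees C).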
HepG2 viability: kills HepG2 cells in TGF-b inhibitor counter-screen | HepG2 CAGA-GFP viability, ATP luminescence, 18 h | Potency, µM (doses to about 46.1 µM), for the others: at the top dose activity change, negative = cytotoxicity, most hits filed as cytotoxic | hit rate 0.76% among 410,000; also: potency is read from the fitted curve at half-maximal effect
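HepG2 CAGA-GFP cells (1000/well, DMEM with 1% FBS) received compound, then TGF-beta at 500 pg/mL final, and were incubated 18 hours at 37 degrees C. Viability was read by CellTiter-Glo luminescence. Media-only wells were set as complete cell-killing and DMSO as no toxicity.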
Active calls of the source: *; [ ] = another dose, or the depositor's remark. Unless noted, calls follow the shape of the dose curve; as a rule, active = well fitted curve in the direction sought with a large enough effect; inconclusive = small, poorly fitted or top-dose-only effect, or another doubt; inactive = no such curve, though single readings can be large; an effect the other way counts as inactive or inconclusive.

Results for O=C(/C=C/c1ccc(Br)cc1)N1CCN(Cc2ccccc2)CC1 ?
Giardia kill: 9.8; TGFb inhibitor: -1.0%; IL-1B inflam inh: -81.0*; HT1080 IDH1KD tx: 0.3%; HT1080NT lethal: 0.0%; HepG2 viability: -7.3%

Results for CC(C)(C)C1CCC2(CC1)C(C#N)=C(SCC(=O)Nc1ccccc1)NC(=O)C2C#N (stereo not drawn) ?
Giardia kill: -10.0; TGFb inhibitor: 7.08µM*; IL-1B inflam inh: -12.7; HT1080 IDH1KD tx: inconclusive; HT1080NT lethal: 14.6µM*; HepG2 viability: 10µM*

What do the screens show for `Brc1nnc2n1-c1ccccc1Sc1ccccc1-2`?
Giardia kill: 14.3; TGFb inhibitor: 0.2%; IL-1B inflam inh: inconclusive; HT1080 IDH1KD tx: -1.1%; HT1080NT lethal: -6.0%; HepG2 viability: -4.5%

How did CCCOc1ccc(/C=C/C(=O)N2CCN(c3ccccn3)CC2)cc1 do in these assays?
Giardia kill: 12.3; TGFb inhibitor: 0.5%; IL-1B inflam inh: -8.6; HT1080 IDH1KD tx: 3.3%; HT1080NT lethal: 0.4%; HepG2 viability: 11.8%

Results for COc1ccccc1-c1cc(C(F)(F)F)nc(S(=O)(=O)CCCC(=O)Nc2cccnc2Cl)n1 ?
Giardia kill: 2.5; TGFb inhibitor: inconclusive; IL-1B inflam inh: -110.3*; HT1080 IDH1KD tx: 25.9µM*; HT1080NT lethal: 14.6µM*; HepG2 viability: 1.6%

Results for Cc1ccccc1OCC(=O)Nc1ccc(Cc2ccncc2)cc1 ?
Giardia kill: -10.3; TGFb inhibitor: -31.5%; IL-1B inflam inh: -76.7*; HT1080 IDH1KD tx: -17.8%; HT1080NT lethal: -17.6%; HepG2 viability: -25.8%

What do the screens show for `Cc1ccc(C(=O)N[C@H](C(=O)Nc2ccc(F)cc2)C(C)C)cc1`?
Giardia kill: 7.0; TGFb inhibitor: 3.5%; IL-1B inflam inh: -15.6; HT1080 IDH1KD tx: 2.3%; HT1080NT lethal: 1.9%; HepG2 viability: 9.3%

How did CC(C)(C)OC(=O)N1CCC(NC(=O)c2nc[nH]c2C(=O)NC2CCN(C(=O)OC(C)(C)C)CC2)CC1 do in these assays?
Giardia kill: -3.7; TGFb inhibitor: inconclusive; IL-1B inflam inh: -12.2; HT1080 IDH1KD tx: -3.9%; HT1080NT lethal: 2.6%; HepG2 viability: -12.0%

How did CCOC(=O)c1ccc(NC(=O)c2cc(C)nn2-c2ccccc2)cc1 do in these assays?
Giardia kill: -26.0; TGFb inhibitor: -1.4%; IL-1B inflam inh: -2.7; HT1080 IDH1KD tx: 2.3%; HT1080NT lethal: 2.2%; HepG2 viability: -9.3%

Results for O=C(Nc1ccc(OC(F)F)cc1)Nc1cccc(C(F)(F)F)c1 ?
Giardia kill: 10.3; TGFb inhibitor: inconclusive; IL-1B inflam inh: -80.4*; HT1080 IDH1KD tx: inconclusive; HT1080NT lethal: inconclusive; HepG2 viability: 8.91µM*

What do the screens show for `O=C(Nc1ccc(OCCO)cc1)c1csc([C@@H]2O[C@H](CO)[C@H](O)[C@H](O)[C@H]2O)n1`?
TGFb inhibitor: 1.5%; IL-1B inflam inh: 50.4; HT1080 IDH1KD tx: 2.1%; HT1080NT lethal: 18.1%; HepG2 viability: 5.3%

What do the screens show for `CC(C)OCCCN1CC(=O)N2C(c3ccccc3)c3[nH]c4ccccc4c3C[C@H]2C1=O` (stereo partly drawn)?
Giardia kill: -15.1; TGFb inhibitor: -24.4%; IL-1B inflam inh: -62.4*; HT1080 IDH1KD tx: -3.0%; HT1080NT lethal: -27.6%; HepG2 viability: -11.3%

How did Clc1cccc(Cl)c1CSc1nnc(CN2CCOCC2)n1-c1ccccc1 do in these assays?
Giardia kill: -9.8; TGFb inhibitor: -5.5%; IL-1B inflam inh: -1.2; HT1080 IDH1KD tx: -7.6%; HT1080NT lethal: -8.8%; HepG2 viability: -20.5%

What do the screens show for `CCOc1ccc(CN2CCN(Cc3cc4c(cc3Cl)OCO4)CC2CCO)cc1` (stereo not drawn)?
Giardia kill: -6.0; TGFb inhibitor: -15.4%; IL-1B inflam inh: -60.2*; HT1080 IDH1KD tx: -25.1%; HT1080NT lethal: inconclusive; HepG2 viability: -20.2%

Results for CC(C)Oc1ccc(CN2CCCC(CO)(Cc3ccccc3)C2)cc1CO (stereo not drawn) ?
Giardia kill: -12.9; TGFb inhibitor: 0.3%; IL-1B inflam inh: -53.7*; HT1080 IDH1KD tx: -16.2%; HT1080NT lethal: -22.9%; HepG2 viability: -19.6%

What do the screens show for `N#Cc1cc(C(=O)c2cc(Br)ccc2O)cn(C2CCCCC2)c1=O`?
Giardia kill: 7.8; TGFb inhibitor: inconclusive; IL-1B inflam inh: -80.5*; HT1080 IDH1KD tx: -22.8%; HT1080NT lethal: 2.2%; HepG2 viability: -15.6%

What do the screens show for `CC(C)Oc1ccc(OCCNC2CCCC2)cc1`?
Giardia kill: 4.9; TGFb inhibitor: 15.0%; IL-1B inflam inh: -8.5; HT1080 IDH1KD tx: 1.5%; HT1080NT lethal: -1.9%; HepG2 viability: -19.2%

What do the screens show for `O=C(Nc1cc(S(=O)(=O)N2CCOCC2)ccc1N1CCCC1)c1ccccc1F`?
TGFb inhibitor: 3.2%; IL-1B inflam inh: -4.2; HT1080 IDH1KD tx: 13.2%; HT1080NT lethal: 7.2%; HepG2 viability: 3.4%

How did CCN(C)C1CN(Cc2cn(Cc3cc(C)cc(C)c3)nn2)S(=O)(=O)C1 (stereo not drawn) do in these assays?
IL-1B inflam inh: -52.0*; HT1080 IDH1KD tx: 6.8%; HT1080NT lethal: 16.3%

What do the screens show for `Cc1cccn2c(=O)c3cc(C(=O)NC4CCCCC4)c(=N)n(Cc4ccccc4)c3nc12`?
Giardia kill: 5.3; TGFb inhibitor: -1.3%; IL-1B inflam inh: -86.4*; HT1080 IDH1KD tx: -17.7%; HT1080NT lethal: -3.9%; HepG2 viability: 6.9%

How did Cc1c(C(=O)OC/C(O)=C(\C#N)c2nc3ccccc3[nH]2)oc2ccccc12 do in these assays?
Giardia kill: -8.2; TGFb inhibitor: 12.6µM*; IL-1B inflam inh: inconclusive; HT1080 IDH1KD tx: inconclusive; HT1080NT lethal: inconclusive; HepG2 viability: -55.9%

How did O=C(CN(Cc1ccco1)C(=O)c1ccc([N+](=O)[O-])cc1)Nc1ccccc1C(F)(F)F do in these assays?
Giardia kill: 13.8; TGFb inhibitor: 1.6%; IL-1B inflam inh: -18.2; HT1080 IDH1KD tx: -13.3%; HT1080NT lethal: -0.5%; HepG2 viability: 2.2%

Results for O=C(NCC(F)(F)F)Nc1cccnc1 ?
Giardia kill: -15.9; TGFb inhibitor: 23.9%; IL-1B inflam inh: -3.5; HT1080 IDH1KD tx: -4.8%[9.24 µM]; HT1080NT lethal: -5.1%; HepG2 viability: 35.8%

What do the screens show for `CSCCCN1CCCC(CO)(Cc2ccc(F)cc2)C1` (stereo not drawn)?
Giardia kill: -8.2; TGFb inhibitor: 3.7%; IL-1B inflam inh: -11.5; HT1080 IDH1KD tx: -2.9%; HT1080NT lethal: 1.8%; HepG2 viability: -3.8%

How did Cc1ccccc1C=Nc1ccccc1C(N)=O do in these assays?
Giardia kill: -3.0; TGFb inhibitor: inconclusive; IL-1B inflam inh: -1.4; HT1080 IDH1KD tx: 16.4µM*; HT1080NT lethal: 16.4µM*; HepG2 viability: 3.5%
